Each structure is given as a SMILES string. Inconclusive results are not listed. Values without a mark were called inactive. Activity calls are given as the source filed them. Calls come from the whole dose curve; as a rule, active = well fitted cell-killing curve with a large enough effect; inconclusive = small, poorly fitted or top-dose-only effect, or effect the other way; inactive = no such curve, though single readings can be large or run the other way.
Potency is the fitted concentration of half-maximal effect.

The nature of this experiment: Quantitative High-Throughput drug screen in 47 multiple myeloma cell lines against the NCATS MIPE library collection: KHM11_PLB cell viability assay (AID 1918962). Note: nearly all actives have a fitted effect of over 35% in size. The conditions noted are these: KHM11 myeloma cell viability, CellTiter-Glo ATP luminescence, 48 h; series mostly up to 45.8 µM; viability, % of DMSO control: at the top concentration. From the text: PI: Beverly A. Mock Ph.D.
Laboratory of Cancer Biology and Genetics,
Center for Cancer Research, National Cancer Institute,
National Institute of Health, Bethesda, Maryland
Drug resistance and disease progression are common in multiple myeloma (MM) patients, underscoring the need for new therapeutic combinations. […] We hypothesized that effective combinations would reduce MYC expression and enhance p16 activity. […] These preclinical data identify potentially useful drug combinations for evaluation in drug-resistant MM and reveal potential mechanisms of combined drug sensitivity.
Described herein is the primary MIPE qHTS used to cherrypick compounds. Validated compounds were then further tested for potential synergistic activiy.
[1] Peat TJ, Gaikwad SM, Dubois W, Gyabaah-Kessie N, Zhang S, Gorjifard S, Phyo Z, Andres M, Hughitt VK, Simpson RM, Miller MA, Girvin AT, Taylor A, Williams D, D'Antonio N, Zhang Y, Rajagopalan A, Flietner E, Wilson K, Zhang X, Shinn P, Klumpp-Thomas C, McKnight C, Itkin Z, Chen L, Kazandijian D, Zhang J, Michalowski AM, Simmons JK, Keats J, Thomas CJ, Mock BA. Drug combinations identified by high-throughput screening promote cell cycle transition and upregulate Smad pathways in myeloma. Cancer Lett. 2023 Aug 1;568:216284. doi: 10.1016/j.canlet.2023.216284. Epub 2023 Jun 24. PMID: 37356470; PMCID: PMC10408729.
SEQUENCE No. (e.g., 1, 2, 3, etc.); […] (e.g., Cells, Incubation, Reagent, etc.); VALUE and DESCRIPTION.
1; Cells; 5 uL; white, solid bottom 1536-well Greiner assay plate.
2; Compounds; 23 nL; Kalypsis pin tool (Wako USA) equipped with a 1536-well pin head to transfer to the assay plates.
3; Incubation; 48 hours; 37C incubation.
4; Reagent;5uL; CellTiter Glo (Promega).
5; Detector; 425V; Luminescence; Viewlux PerkinElmer.
NOTES (numbers refer to Sequence numbers above)
1. The cell-based screening methods employed in this study were like those previously published. Briefly, the corresponding myeloma cell lines were screened in 1,536-well plates with 500 cells, 5-uL per well for inhibition of cell viability (assessed by measuring ATP levels with CellTiterGlo).
2. NCATS MIPE 4.0 library of approved and investigational drugs were added using the Kalypsis pin tool. Wells treated with DMSO only for 100% viability and media only wells for 0% viability were used as controls.
3. The assay plates were covered and incubated for 48 hours in a 37C, 5% CO2 incubator with controlled humidity.
4. After 48 hours, CellTilter-GloTM luminescent substrate mix (Promega) reagent was added to the assay plate and plates we incubated for 5 min at room temperature.
5. Signal was measured as median relative luminescence units on a ViewLux (PerkinElmer) multiplate reader.
[1] Heske CM, Davis MI, Baumgart JT, Wilson K, Gormally MV, Chen L, Zhang X, Ceribelli M, Duveau DY, Guha R, Ferrer M, Arnaldez FI, Ji J, Tran HL, Zhang Y, Mendoza A, Helman LJ, Thomas CJ. Matrix Screen Identifies Synergistic Combination of PARP Inhibitors and Nicotinamide Phosphoribosyltransferase (NAMPT) Inhibitors in Ewing Sarcoma. Clin Cancer Res. 2017 Dec 1;23(23):7301-7311. doi: 10.1158/1078-0432.CCR-17-1121. Epub 2017 Sep 12. PMID: 28899971; PMCID: PMC6636827.
In the case of `CC(=O)SCC(Cc1ccccc1)C(=O)NCC(=O)OCc1ccccc1` (stereo not given), the Potency was 7430 nM (active).

With `C=C(C)[C@@H]1CC[C@]2(C(=O)O)CC[C@]3(C)[C@H](CC[C@@H]4[C@@]5(C)CC[C@H](O)C(C)(C)[C@@H]5CC[C@]43C)[C@@H]12`, the Potency is 3720 nM (active). On to `CC(=O)NC(CS)C(=O)O` (stereo not given), for which the “viability, % of DMSO control” value was 97.4%. For `CC(C)N1[N]C(=C2C=c3cc(O)ccc3=N2)c2c(N)ncnc21`, the Potency is 83.3 nM (active). Same read-out and setting: next, `Cn1cnc(=N)c2[nH]cnc21`: 372 nM (active). `CC[C@H](CC[C@@H](C)[C@H]1CC[C@H]2[C@@H]3CC=C4C[C@@H](O)CC[C@]4(C)[C@@H]3CC[C@]12C)C(C)C`: the “viability, % of DMSO control” value was 93.2%.

In the case of `CCS(=O)(=O)Nc1ccc2[nH]c(O)c(C(=Nc3ccc(CN4CCCCC4)cc3)c3ccccc3)c2c1`, the Potency is 418 nM (active). The same measure, in the same setting: next, `CCC(C(=O)O)C1CCC(C)C(C(C)C(O)C(C)C(=O)C(CC)C2OC3(C=CC(O)[C@@]4(CC[C@](C)(C5CC[C@@](O)(CC)C(C)O5)O4)O3)C(C)CC2C)O1` (stereo not given in full): 14800 nM (active). `CCN1CCN(C(=O)N[C@H](C(=O)N[C@@H]2C(=O)N3C(C(=O)O)=C(CSc4nnnn4C)CS[C@@H]23)c2ccc(O)cc2)C(=O)C1=O`: the “viability, % of DMSO control” value was 117% [at 15.3 µM].

As to `COc1cc(C)c(Sc2cnc(NC(=O)c3ccc(CNC(C)C(C)(C)C)cc3)s2)cc1C(=O)N1CCN(C(C)=O)CC1` (stereo not given), the Potency is 14800 nM (active).

For `COc1cccc2c1C(=O)c1c(O)c3c(c(O)c1C2=O)C[C@@](O)(C(=O)CO)C[C@@H]3O[C@H]1C[C@H](N)[C@H](OC2CCCCO2)[C@H](C)O1` (stereo not given in full), the Potency was 2090 nM (active). As to `O=C1NCCc2[nH]c(-c3ccncc3)cc21`, the Potency was 2090 nM (active). Still for that read-out and setting: the same measure for `C=C1C(=O)O[C@H]2[C@@H]1CCC(C)=CCC[C@@]1(C)O[C@@H]21`: 10500 nM (active). Same read-out and setting: the same measure for `NC(=O)Nc1cc(-c2ccc(CN3CCOCC3)cc2)sc1C(N)=O`: 935 nM (active).

`C[C@H](NC(=O)Cc1cc(F)cc(F)c1)C(=O)N[C@H](C(=O)OC(C)(C)C)c1ccccc1`: the “viability, % of DMSO control” value was 116%. Turning to `COc1ccc(S(=O)(=O)Nc2cc(-c3c(O)ccc4ccccc34)c(O)c3ccccc23)cc1`, the Potency is 14800 nM (active).

As to `O=C(C[C@@H]1CC=CCCC(=O)O[C@H](c2ccccc2)CNC1=O)NCc1ccc(Cl)cc1`, the Potency is 2640 nM (active). The same measure, in the same setting: next, `C=CC(=O)N1CCc2ccc(-n3c(=O)ccc4cnc5ccc(-c6cnn(C)c6)cc5c43)cc21`: 526 nM (active). `CC(C)OC(=O)[C@H](C)N[P@](=O)(OC[C@H]1O[C@@H](n2ccc(=O)[nH]c2=O)[C@](C)(F)[C@H]1O)Oc1ccccc1`: the “viability, % of DMSO control” value was 129%. On the same count and under the same terms, the same measure for `C[C@H](NC(=O)[C@@H](O)c1cc(F)cc(F)c1)C(=O)N[C@@H]1C(=O)N(C)c2ccccc2-c2ccccc21`: 99.7%.

Regarding `COc1cc(C(=O)NC2CCN(C)CC2)ccc1Nc1ncc2c(n1)N(C1CCCC1)CCC(=O)N2C(C)C`, the Potency is 14800 nM (active). Same read-out and setting: the same measure for `C[C@H](NCc1ccc(OCc2cccc(F)c2)cc1)C(N)=O`: 1480 nM (active). Same read-out and setting: the same measure for `CCCNC(=O)[C@H]1O[C@H]1C(=O)N[C@H](C(=O)N1CCC[C@@H]1C(=O)OC)C(C)CC` (stereo not given in full): 33200 nM (active). With `CC(C)(O)[C@H]1CC[C@@](C)([C@H]2[C@@H](O)C[C@@]3(C)[C@@H]4C[C@H](O[C@@H]5O[C@H](CO)[C@@H](O)[C@H](O)[C@@H]5O)[C@H]5C(C)(C)[C@@H](O[C@@H]6OC[C@@H](O)[C@H](O)[C@@H]6O)CC[C@@]56C[C@@]46CC[C@]23C)O1`, the “viability, % of DMSO control” value is 110%. Consider `c1cc(CN2CCCNCCNCCCNCC2)ccc1CN1CCCNCCNCCCNCC1`, for which the “viability, % of DMSO control” value was 145%. Take `O=C(CCCCCCC(=O)Nc1cccnc1)NO`: the Potency was 8330 nM (active). `Cc1noc(-c2ccc(CSCCC(=O)O)cc2)c1NC(=O)OC(C)c1ccccc1Cl` (stereo not given): the “viability, % of DMSO control” value is 88.2%.

On to `CC(C)(N)c1ccc(-c2nc3ccccc3nc2-c2ccccc2)cc1`, for which the Potency was 8330 nM (active). Still for that read-out and setting: the same measure for `CN(C)CC(=O)N1CCC(c2ccc(NC(=O)c3ncc(C#N)[nH]3)c(C3=CCCCC3)c2)CC1`: 20900 nM (active); for `C=Cc1c(C)c2cc3nc(cc4[nH]c(cc5nc(cc1[nH]2)C(C)=C5CCC(=O)O)c(CCC(=O)OC)c4C)[C@@]1(C)C3=CC=C(C(=O)OC)[C@H]1C(=O)OC`: 526 nM (active).

As for `CCNC(=O)c1cc2c(-c3cc(OCCN4CCCC4)c(Cl)cc3Cl)nc(N)nc2s1`, the Potency was 590 nM (active). `CC1=C(C(=O)Nc2cc3cn[nH]c3cc2F)C(c2ccc(Cl)cc2F)N=C(c2ccnc(Cl)c2)N1` (stereo not given): the “viability, % of DMSO control” value was 107%. Consider `CCOc1cc2ncc(C#N)c(Nc3ccc(OCc4ccccn4)c(Cl)c3)c2cc1NC(=O)C=CCN(C)C`, for which the Potency is 935 nM (active). Regarding `CS[C@H]1SC[C@@H]2C(=O)N(C)[C@H](C(C)C)C(=O)OC[C@H](NC(=O)c3cnc4ccccc4n3)C(=O)N[C@H](C)C(=O)N(C)[C@@H]1C(=O)N(C)[C@H](C(C)C)C(=O)OC[C@H](NC(=O)c1cnc3ccccc3n1)C(=O)N[C@H](C)C(=O)N2C`, the Potency is 9.3 nM (active). `CC(=O)N[C@H]1[C@@H]([C@H](O)[C@H](O)CO)OC(C(=O)O)=C[C@@H]1N=C(N)N`: the “viability, % of DMSO control” value was 111%.

As to `CC(C)C[C@H](NC(=O)CNC(=O)c1cc(Cl)ccc1Cl)B1OC(=O)CC(CC(=O)O)(C(=O)O)O1` (stereo not given in full), the Potency was 37.2 nM (active). Consider `CC(C)C[C@H](NC(=O)[C@@H](NC(=O)c1cccc(-c2ccccc2)n1)[C@@H](C)O)B(O)O`, for which the Potency was 18.7 nM (active). On to `CC(=O)[C@]1(O)Cc2c(O)c3c(c(O)c2[C@@H](O[C@H]2C[C@H](N)[C@@H](O)[C@H](C)O2)C1)C(=O)c1ccccc1C3=O`, for which the Potency is 296 nM (active). On to `Nc1ncn([C@@H]2O[C@H](CO)[C@@H](O)[C@@H]2O)c(=O)n1`, for which the Potency was 14800 nM (active). On the same count and under the same terms, the same measure for `COc1cc(C=CC(=O)CC(=O)C=Cc2ccc(O)c(OC)c2)ccc1O`: 6050 nM (active).
